Measured values: PubChem BioAssay (NCATS)
Values without a mark were called inactive. Calls come from the whole dose curve; as a rule, active = well fitted inhibition curve with a large enough effect; inconclusive = small, poorly fitted or top-dose-only effect; inactive = no such curve, though single readings can be large or run the other way.

Experiment: qHTS assay for measurement of the activity of small molecule inhibitors on Zika virus induced Caspase-3 activity in human astrocytoma cells (AID 1224859)
Conditions: SNB-19 ZIKV-induced caspase-3/7, luminescence, 6 h; series mostly up to 45.7 µM; activity change, negative = inhibition: at the top concentration
From the text: National Center for Advancing Translational Sciences [NCATS]
Johns Hopkins University School of Medicine
Increase in the Caspase-3 activity indicates an activation of apoptosis cell death pathway caused by Zika virus infection in certain types of neuronal cells including human neural progenitor cells (hNPCs), astrocytes, and astrocytoma cell line (SNB-19). This cell-based caspase-3 activity assay measures the increased caspase-3 activity in the astrocytoma cell line (SNB-19) after a 6-hour Zika virus infection with a luminescence readout. A decrease in the luminescence signal in this assay by small molecule treatment indicates an inhibitory effect of that small molecule on the Zika virus induced caspase-3 activity that may correlate with its effect on reduction of Zika virus caused cell death.
The medium for SNB-19 cells is composed of RPMI 1640 (ATCC, Cat.# 30-2001), 10% fetal bovine serum (FBS) (GE healthcare Life Sciences, Cat.# SH30071.03), and 1% Pen/Strep (Gibco, Cat.# 15140-122). A Caspase-Glo 3/7 assay kit (catalog number G8092; Promega, Madison, WI) was used to detect caspase-3 activity induced by Zika virus infection in human cells. The reagent mixture was reconstituted as described in the protocol from the manufacturer. Polystyrene tissue culture treated and PDL coated white plates were obtained from Greiner Bio-One (Monroe, NC). Cells were seeded in 384- or 1536-well assay plates and cultured at 37 C with 5% CO2 for 16 to 20 hours. The typical cell seeding density in the 1536-well plate assay is 250 cells/well in 3ul medium for SNB-19 cells in tissue culture treated plates. Compounds were added to cells and incubated for one hour before addition of ZIKV solution to cells (2 FFU/cell). After incubation at 37 C with 5% CO2 for 6 hours, the reagent mixture of Caspase-Glo 3/7 assay kit was added to each well, followed by incubation at room temperature for 30 minutes. The luminescence intensity of the assay plates was measured using a ViewLux plate reader (PerkinElmer). Data were normalized by using the cell-containing wells without ZIKV as a negative control (0% induction of caspase 3/7 activity) and wells containing ZIKV infected cells (Caspase-3 activity induced) as a positive control (100% induction of caspase 3 activity). The percentage inhibitions of the increased Caspase-3 activity by small molecule inhibitors were then calculated.

SMILES	activity change, negative = inhibition
NC(N)=NOCC[C@H](N)C(=O)O	19.6%
Cc1c2ccncc2c(C)c2c1[nH]c1ccccc12	7%
COc1ccc2c(c1)[C@@]13CCCC[C@H]1[C@@H](C2)NCC3	-7.96%
C[N+](C)(C)CC#CCOC(=O)Nc1cccc(Cl)c1	-5.19%
CCS(=O)(=O)Nc1cccc(C(=C2CCCCC2)c2cnc[nH]2)c1	-0.163%
CN1CCc2cc(O)cc3c2[C@H]1Cc1ccc(O)c(O)c1-3	3%
NNC(N)=O	14.4%
C[N+]1(C)C2CCC1CC(OC(=O)c1c[nH]c3ccccc13)C2 (stereo not given)	-1.26%
CC(=O)NBr	3.79%
Ic1ccccc1CNC1C2CCN(CC2)C1C(c1ccccc1)c1ccccc1 (stereo not given)	14.8%
C[N+]1(C)CCOC(O)(c2ccc(-c3ccc(C4(O)C[N+](C)(C)CCO4)cc3)cc2)C1 (stereo not given)	-7.87%
Clc1cc(I)cc(Cl)c1NC1=NCCN1	-2.7%
COc1ccc(OC)c(C(O)C(C)N)c1 (stereo not given)	-15.2%
Oc1ccc2c3c1O[C@H]1c4oc5ccccc5c4C[C@@]4(O)C(C2)N(CC2CC2)CCC314 (stereo not given in full)	-2.68%
CCCN(CCC)C1Cc2cc(OC)c(OC)cc2C1	8.94%
NCCCP(=O)(O)O	3.95%
COc1ccc(CNC(=O)/C=C/c2ccc3[nH]cc(CCN(C)C)c3c2)cc1	-6.59%
CCCN1CCC[C@@H](c2cccc(O)c2)C1	0.0843%
N#CCCN	-8.67%
NC(CCCCCP(=O)(O)O)C(=O)O (stereo not given)	5%

SMILES	activity change, negative = inhibition
CCN1C[C@@]2(COC)C3[C@@H](OC)C4[C@@H]1C3([C@@H]1C[C@]3(O)[C@H](OC(=O)c5ccccc5)[C@@H]1[C@]4(OC(C)=O)[C@@H](O)[C@@H]3OC)[C@H](OC)C[C@H]2O	-6.74%
NC(Cc1cc(O)c(O)cc1O)C(=O)O (stereo not given)	-2.64%
C[C@@H]1[C@@H]2Cc3ccc(O)cc3[C@@]1(C)CCN2CC1CC1	3.24%
NC(=O)c1cc(N2CC2)c([N+](=O)[O-])cc1[N+](=O)[O-]	-4.54%
O=[N+]([O-])/C=C/c1ccc2c(c1)OCO2	28.3%
C[CH2][Hg][S]c1ccccc1C(=O)O	1.4%
CN1CC[C@@]2(C)c3cc(O)ccc3N(C)C12 (stereo not given in full)	-1.35%
N[C@@H](Cn1oc(=O)[nH]c1=O)C(=O)O	7.23%
NCC(CP(=O)(O)O)c1ccc(Cl)cc1 (stereo not given)	-16.8%
CCCN(CCC)CCc1c[nH]c2ccc(C(N)=O)cc12	-1.69%
CP(=O)(O)C1=CCNCC1	-10.8%
C[C@@H]1O[C@H](C[N+](C)(C)C)CS1	-3.98%
NCCc1ccc(S(=O)(=O)F)cc1	1.97%
CCn1cnc2c(Nc3cccc(Cl)c3)nc(N[C@@H]3CCCC[C@@H]3N)nc21	13.2%
CCCN1CCc2cc(O)cc3c2[C@H]1Cc1ccc(O)c(O)c1-3	-8.95%
CC12NC(Cc3ccccc31)c1ccccc12 (stereo not given)	-7.36%
COC(=O)N1CCN(C(=O)Cc2ccc(Cl)c(Cl)c2)C(CN2CCCC2)C1 (stereo not given)	-5.92%
C/C(O)=C(\C#N)C(=O)Nc1cc(Br)ccc1Br	7.8%
CN(N=O)c1ccc(O)c(O)c1	-4.43%
C[Se]C[C@H](N)C(=O)O	3.13%
